Measured values reported in PubChem BioAssay.
Several values for one entry are separate records, joined by “and”; a condition that tells them apart may be missing. Identical values can stand only once. Some structures have more than one record in an assay (separate samples or runs), and their calls can disagree. Activity calls are given as the source filed them.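 The calls were made as follows, unless noted: active = normalized viability below 100% at a tested concentration; inactive = the rest.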

How the values were obtained:
[1] = Wnt pathway potentiators raising nuclear beta-catenin – imaging, WNT3A-conditioned medium, mouse C2C12, NPC library, primary screen (AID 1117326; in the data active = nuclear beta-catenin stimulation mostly above about 4.2%, no sharp cut-off; inactive = mostly below about 10%); conditions: stronger effect = higher value
[2] = stimulators of insulin release from INS-1E, primary screen, cell-based, 5 mM glucose, NPC library (AID 1117329;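 active = compound raises insulin release from rat beta cells at 5 mM glucose, no numeric limit stated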); conditions: rat INS-1E insulin secretion, at 10 µM, stronger effect = higher value
[3] = growth inhibition of GSK3B-pretreated HCT116 cells – cell-based, CellTiter-Glo, 0.2 to 20 µM (AID 1117336;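 active = compounds lowering colon cancer cell viability after pretreatment blocking the GSK3B kinase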); conditions: HCT116 viability after GSK3B inhibitor, at 20 µM, stronger effect = higher value
[4] = inhibition of endothelial tube formation, primary screen, imaging, VEGF stimulated, CD31 staining, tube area, NPC library (AID 1117340;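 active = compound that reduces growth-factor-driven endothelial tube area in a mixed cell culture, no cutoff stated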); conditions: VEGF-stimulated ADSC/ECFC co-culture, at 10 µM, stronger effect = higher value
[5] = GLP1 release stimulators, primary, NCI-H716, NPC library (AID 1117341;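 active = compound raises GLP1 secretion from the human gut endocrine cells, with no numeric limit stated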); conditions: NCI-H716 cells, at 10 µM, stronger effect = higher value
[6] = HCT116 colon cancer cell growth inhibition, primary screen, CellTiter-Glo luminescence, NPC library (AID 1117342;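 active = compounds that lower survival of HCT116 colon cancer cells in the luminescence readout, no numeric limit stated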); conditions: at 20 µM (top of the series)
[7] = reduced SW480 viability measured with CellTiter-Glo, NPC library, primary (AID 1117343;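 active = compounds that lower viability of the colon cancer cells in the luminescence readout, with no numeric limit stated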); conditions: CellTiter-Glo luminescence; at 20 µM (top of the series)
[8] = NPC library primary testing for decreased DLD-1 cell viability via CellTiter-Glo (AID 1117346;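 active = compounds that lower survival of DLD-1 colon cancer cells in the luminescence readout, no cutoff given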); conditions: DLD-1 viability, CellTiter-Glo luminescence; at 20 µM (top of the series)
[9] = biological target: 6-phosphogluconate dehydrogenase, decarboxylating (Homo sapiens) (UniProt P52209); assay: inhibition of human phosphogluconate dehydrogenase – biochemical, recombinant enzyme, NADPH absorbance, primary screen (AID 1159550;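 active = at least 20% inhibition of 6-phosphogluconate dehydrogenase activity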); conditions: recombinant 6PGD, NADPH absorbance 341 nm; at 10 µM; stronger effect = higher value
Sequence of 6-phosphogluconate dehydrogenase, decarboxylating (Homo sapiens) (P52209 whole entry, looked up): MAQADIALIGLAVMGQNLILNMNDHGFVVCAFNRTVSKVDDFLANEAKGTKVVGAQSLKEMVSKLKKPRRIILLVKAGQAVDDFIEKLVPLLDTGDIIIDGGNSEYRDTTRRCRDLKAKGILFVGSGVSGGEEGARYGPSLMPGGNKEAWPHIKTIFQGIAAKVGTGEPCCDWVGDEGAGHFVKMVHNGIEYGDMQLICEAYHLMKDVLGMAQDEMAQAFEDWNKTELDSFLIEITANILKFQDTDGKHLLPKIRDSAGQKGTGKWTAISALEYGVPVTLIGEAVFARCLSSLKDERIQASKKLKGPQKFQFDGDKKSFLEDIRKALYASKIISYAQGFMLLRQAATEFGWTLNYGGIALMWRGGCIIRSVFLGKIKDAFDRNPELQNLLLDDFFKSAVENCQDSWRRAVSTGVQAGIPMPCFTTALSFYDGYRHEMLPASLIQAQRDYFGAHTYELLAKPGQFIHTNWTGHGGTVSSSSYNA

[10] = EMT-state selective cytotoxicity in co-culture – imaging, PC-3E GFP, TEM4-18 mCherry, primary screen (AID 1345086;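 active = compounds killing one labelled cell type while sparing the other, by normalised counts and ratio limits, not self-fluorescent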;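 as to all read-outs here: cells exposed to compound for 72 h before imaging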;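 as to red/green cell ratio (normalised): normalised mesenchymal count divided by normalised epithelial count so high means epithelial killing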); conditions: PC-3E GFP / TEM4-18 mCherry co-culture, imaging cell counts, at 1 µM; for red/green cell ratio (normalised): actives lie on both sides, counts scaled to control wells, 1 = unselective
[11] = MELAS cybrid and Rieske KO viability enhancers – cell-based, MELAS cybrids, Rieske KO mouse fibroblasts, CellTiter-Glo, primary screen (AID 1508586;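 active = mean z-score across replicates of 1.96 or higher in either the MELAS or the Rieske mutant cell line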;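 also: z relative to plate mean and SD of compound and empty wells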); conditions: low glucose
[12] = biological target: NAD(+) hydrolase SARM1 (Homo sapiens) (UniProt Q6SZW1); assay: blocking NAD cleavage by SARM1 SAM-TIR – cell lysate, NAD-Glo luminescence (AID 1508614;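 active = compound whose remaining NAD level is above about 45 nM, limit read from the data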;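 also: higher remaining NAD means stronger inhibition of SARM1 NADase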); conditions: SAM-TIR HEK293T lysate NADase, at 1 µM, stronger effect = higher value
Sequence of NAD(+) hydrolase SARM1 (Homo sapiens) (Q6SZW1 whole entry, looked up): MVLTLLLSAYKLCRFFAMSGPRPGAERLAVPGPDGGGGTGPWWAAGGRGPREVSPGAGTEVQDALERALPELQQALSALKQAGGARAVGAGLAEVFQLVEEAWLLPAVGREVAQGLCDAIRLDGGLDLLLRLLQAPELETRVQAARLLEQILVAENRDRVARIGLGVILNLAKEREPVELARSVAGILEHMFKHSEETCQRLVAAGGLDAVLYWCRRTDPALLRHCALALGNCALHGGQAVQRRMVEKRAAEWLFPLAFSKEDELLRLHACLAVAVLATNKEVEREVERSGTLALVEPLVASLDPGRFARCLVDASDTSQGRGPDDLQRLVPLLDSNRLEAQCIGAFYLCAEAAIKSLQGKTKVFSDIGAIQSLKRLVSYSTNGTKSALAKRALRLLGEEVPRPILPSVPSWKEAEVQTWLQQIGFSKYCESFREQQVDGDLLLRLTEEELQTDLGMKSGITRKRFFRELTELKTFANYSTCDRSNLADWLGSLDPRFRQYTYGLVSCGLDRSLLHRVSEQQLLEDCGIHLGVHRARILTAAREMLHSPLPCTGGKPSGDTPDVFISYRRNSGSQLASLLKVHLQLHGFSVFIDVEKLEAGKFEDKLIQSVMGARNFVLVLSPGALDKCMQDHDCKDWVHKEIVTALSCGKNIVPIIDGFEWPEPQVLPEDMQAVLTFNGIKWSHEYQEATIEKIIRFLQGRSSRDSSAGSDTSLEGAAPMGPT

F380Y = assay: BK channel mutant inhibitors and activators – cell-based, U2OS BacMam, thallium flux, beta subunits, selectivity assay, profiling panel (AID 1259406;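 active = thallium flux through the channel raised or lowered by more than 3 SD from vehicle-only wells, actives on both sides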;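 also: initial slope of Thallos dye fluorescence rise after thallium is added; log ratio against the mean of 0.3% DMSO vehicle wells on the same plate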); conditions: U2OS BacMam BK variants, at 30 µM
F380Y/beta1 = assay: as above; conditions: U2OS BacMam BK variants, at 30 µM
F380Y/beta2Delta = assay: as above; conditions: U2OS BacMam BK variants, at 30 µM
F380Y/beta4 = assay: as above; conditions: U2OS BacMam BK variants, at 30 µM
[13] = biological target: Calcium-activated potassium channel subunit alpha-1 (Homo sapiens) + Leucine-rich repeat-containing protein 26 (Homo sapiens) (UniProt Q12791+Q2I0M4); assay: as above; conditions: U2OS BacMam BK variants, F380Y/Slo1WT/gamma1, at 30 µM
Sequence of Calcium-activated potassium channel subunit alpha-1 (Homo sapiens) + Leucine-rich repeat-containing protein 26 (Homo sapiens) (Q2I0M4 whole entry, looked up, one chain of several): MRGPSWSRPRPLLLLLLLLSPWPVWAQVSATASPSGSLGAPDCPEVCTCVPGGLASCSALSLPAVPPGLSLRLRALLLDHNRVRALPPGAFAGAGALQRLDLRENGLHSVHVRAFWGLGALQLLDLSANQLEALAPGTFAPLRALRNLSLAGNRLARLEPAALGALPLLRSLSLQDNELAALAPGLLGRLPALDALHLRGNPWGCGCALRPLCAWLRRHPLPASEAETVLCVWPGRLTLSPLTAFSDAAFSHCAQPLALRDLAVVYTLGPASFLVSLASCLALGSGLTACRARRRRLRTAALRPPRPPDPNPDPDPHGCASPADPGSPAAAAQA

R275C = assay: as above; conditions: U2OS BacMam BK variants, at 30 µM
[14] = viability loss with induced miR-34 in A549 – imaging, A549 dox-inducible miR-34, nuclei and caspase counts, primary screen (AID 1347080); conditions: A549 miR-34 inducible, Hoechst nuclei count, 48 h
[15] = drug combination growth inhibition, ovarian cancer – cell-based, oncology-focused library, rucaparib conditional, profiling panel (AID 1508598); conditions: patient-derived ovarian cancer cells, CellTiter-Glo viability, 144 h, stronger effect = lower value
[16] = measured here: epithelial PC-3E GFP cell survival
[17] = measured here: mesenchymal TEM4-18 mCherry cell survival
[18] = MELAS cybrid survival, CellTiter-Glo 48 h, stronger effect = higher value
[19] = Rieske KO mouse fibroblast survival, CellTiter-Glo 72 h

O=C(O)c1cccnc1
1.11: normalised cell number [10, 17]
inactive: nuclear beta-catenin stimulation ([1]; at 10 µM) -0.4% | insulin secretion stimulation [2] -1.6% | viability decrease [3] -0.65% | tube area decrease [4] -17.1% | GLP1 secretion stimulation [5] -5.4% | inhibition of viability [6] -15.8% | viability decrease (inhibition) [7] 37.9% | viability decrease (inhibition) [8] 4.6% | inhibition [9] -13.9% | red/green cell ratio (normalised) [10] 1.22 | z-score [11, 18] -0.357 and 0.00203 | remaining NAD [12] 10 nM | log fold change Tl+ flux (F380Y) -0.0113 | log fold change Tl+ flux (F380Y/beta1) 0.00202 | log fold change Tl+ flux (F380Y/beta2Delta) 0.0201 | log fold change Tl+ flux (F380Y/beta4) 0.0275 | log fold change Tl+ flux [13] -4.3e-05 | log fold change Tl+ flux (R275C) 0.0183
0.91: normalised cell number [10, 16]
0.576 and -0.807: z-score [11, 19]
-0.5%: nuclear beta-catenin stimulation ([1]; stimulation, at 2 µM)

CCCc1cc(=O)[nH]c(=S)[nH]1
1.05: normalised cell number [10, 16]
inactive: nuclear beta-catenin stimulation ([1]; at 10 µM) 0.6% | insulin secretion stimulation [2] -0.9% | viability decrease [3] -14.4% | tube area decrease [4] 8.2% | GLP1 secretion stimulation [5] -0.8% | inhibition of viability [6] -19.2% | viability decrease (inhibition) [7] -1.9% | viability decrease (inhibition) [8] -28.7% | inhibition [9] -7.2% | red/green cell ratio (normalised) [10] 1.26 | z-score [11, 18] -0.276 and 0.0359 | remaining NAD [12] 10 nM | log fold change Tl+ flux (F380Y) 0.00762 | log fold change Tl+ flux (F380Y/beta2Delta) -0.0326 | log fold change Tl+ flux (F380Y/beta4) 0.0238 | log fold change Tl+ flux [13] 0.00637 | log fold change Tl+ flux (R275C) -0.0214
1.49 and 1.36 and 2.91: fold change ([14]; measured here: relative caspase fold change +Dox/-Dox)
active: log fold change Tl+ flux (F380Y/beta1) -0.132
0.8%: nuclear beta-catenin stimulation ([1]; stimulation, at 2 µM)
10600 and 9200 and 7970: cell count ([14]; measured here: total cells with miR-34 induction, stronger effect = lower value)
0.644 and -0.188: z-score [11, 19]
1.32: normalised cell number [10, 17]

CC(C)Cc1ccc(C(C)C(=O)O)cc1 (configuration not stated)
1.7%: nuclear beta-catenin stimulation ([1]; stimulation, at 2 µM)
inactive: nuclear beta-catenin stimulation ([1]; at 10 µM) 0.3% | insulin secretion stimulation [2] -2.6% | viability decrease [3] -2.1% | tube area decrease [4] 0.9% | GLP1 secretion stimulation [5] 0.1% | inhibition of viability [6] -7.8% | viability decrease (inhibition) [7] 21.6% | viability decrease (inhibition) [8] 16.6% | inhibition [9] -4.32% | red/green cell ratio (normalised) [10] 1 | z-score [11, 18] 0.0693 and -0.542 | remaining NAD [12] 10 nM | log fold change Tl+ flux (F380Y) 0.0419 | log fold change Tl+ flux (F380Y/beta1) -0.0217 | log fold change Tl+ flux (F380Y/beta2Delta) 0.0321 | log fold change Tl+ flux (F380Y/beta4) 0.0254 | log fold change Tl+ flux [13] -0.0267 | log fold change Tl+ flux (R275C) 0.00709
-0.22 and -1.3: z-score [11, 19]
1.11: normalised cell number [10, 16] | normalised cell number [10, 17]

CCCCNc1cc(C(=O)O)cc(S(N)(=O)=O)c1Oc1ccccc1
1.05: normalised cell number [10, 17]
-0.392 and -0.0528 and -1.25: z-score [11, 19]
1.1: normalised cell number [10, 16]
-0.1%: nuclear beta-catenin stimulation ([1]; stimulation, at 2 µM)
inactive: nuclear beta-catenin stimulation ([1]; at 10 µM) 0.1% | insulin secretion stimulation [2] -0.7% | viability decrease [3] -57% | tube area decrease [4] 3.7% | GLP1 secretion stimulation [5] -2.2% | inhibition of viability [6] 2.63% | viability decrease (inhibition) [7] 2.4% | viability decrease (inhibition) [8] -4.2% | inhibition [9] 0% | red/green cell ratio (normalised) [10] 0.96 | z-score [11, 18] -0.34 and 0.797 and -0.227 | remaining NAD [12] 10 nM | log fold change Tl+ flux (F380Y) 0.0239 | log fold change Tl+ flux (F380Y/beta1) -0.0436 | log fold change Tl+ flux (F380Y/beta2Delta) -0.0452 | log fold change Tl+ flux (F380Y/beta4) -0.00421 | log fold change Tl+ flux [13] -0.0253 | log fold change Tl+ flux (R275C) -0.00799

O=C1c2c(O)ccc(O)c2C(=O)c2c(NCCNCCO)ccc(NCCNCCO)c21
active: nuclear beta-catenin stimulation ([1]; at 10 µM) 79.6% | viability decrease [3] 102% | tube area decrease [4] 109% | inhibition of viability [6] 101% | viability decrease (inhibition) [7] 102% | viability decrease (inhibition) [8] 96.1% | viability ([15]; at 0.000305 µM, OCI-P5x cells, with rucaparib 20 µM, 100% = cells with rucaparib alone) 85.2% and 88.1% | viability ([15]; at 0.00122 µM, OCI-P5x cells, with rucaparib 20 µM, 100% = cells with rucaparib alone) 98.9% and 93.9% | viability ([15]; at 0.00488 µM, OCI-P5x cells, with rucaparib 20 µM, 100% = cells with rucaparib alone) 97.7% and 84.3% | viability ([15]; at 0.0195 µM, OCI-C5x cells, with rucaparib 10 µM, 100% = cells with rucaparib alone) 83.6% and 77% | viability ([15]; at 0.0195 µM, OCI-C5x cells, without rucaparib) 87.9% and 74.9% | viability ([15]; at 0.0195 µM, OCI-P5x cells, with rucaparib 20 µM, 100% = cells with rucaparib alone) 86.2% and 68.2% | viability ([15]; at 0.0195 µM, OCI-P5x cells, without rucaparib) 74.8% and 44.3% | viability ([15]; at 0.0781 µM, OCI-C5x cells, with rucaparib 10 µM, 100% = cells with rucaparib alone) 89.4% and 82.8% | viability ([15]; at 0.0781 µM, OCI-C5x cells, without rucaparib) 78.8% and 86.1% | viability ([15]; at 0.0781 µM, OCI-P5x cells, with rucaparib 20 µM, 100% = cells with rucaparib alone) 52.6% and 49.6% | viability ([15]; at 0.0781 µM, OCI-P5x cells, without rucaparib) 27.2% and 21.5% | viability ([15]; at 0.313 µM, OCI-C5x cells, with rucaparib 10 µM, 100% = cells with rucaparib alone) 76.1% and 60.1% | viability ([15]; at 0.313 µM, OCI-C5x cells, without rucaparib) 57% and 56.6% | viability ([15]; at 0.313 µM, OCI-P5x cells, with rucaparib 20 µM, 100% = cells with rucaparib alone) 25.3% and 26% | viability ([15]; at 0.313 µM, OCI-P5x cells, without rucaparib) 12.4% and 12.3% | viability ([15]; at 1.25 µM, OCI-C5x cells, with rucaparib 10 µM, 100% = cells with rucaparib alone) 13.3% and 11.4% | viability ([15]; at 1.25 µM, OCI-C5x cells, without rucaparib) 15% and 15.4% | viability ([15]; at 1.25 µM, OCI-P5x cells, with rucaparib 20 µM, 100% = cells with rucaparib alone) 7.5% and 9.35% | viability ([15]; at 1.25 µM, OCI-P5x cells, without rucaparib) 6.58% and 5.99% | viability ([15]; at 5 µM, OCI-C5x cells, with rucaparib 10 µM, 100% = cells with rucaparib alone) 3.19% and 2.94% | viability ([15]; at 5 µM, OCI-C5x cells, without rucaparib) 2.31% and 2.92% | viability ([15]; at 5 µM, OCI-P5x cells, with rucaparib 20 µM, 100% = cells with rucaparib alone) 6.35% and 8.96% | viability ([15]; at 5 µM, OCI-P5x cells, without rucaparib) 6.78% and 6.39%
104% (inactive) and 93.6% (active): viability ([15]; at 0.00488 µM, OCI-C5x cells, with rucaparib 10 µM, 100% = cells with rucaparib alone)
inactive: insulin secretion stimulation [2] 3.9% | GLP1 secretion stimulation [5] -17.3% | inhibition [9] 13% | red/green cell ratio (normalised) [10] 0.57 | viability ([15]; at 0.000305 µM, OCI-C5x cells, with rucaparib 10 µM, 100% = cells with rucaparib alone) 111% and 109% | viability ([15]; at 0.000305 µM, OCI-C5x cells, without rucaparib) 114% and 118% | viability ([15]; at 0.00122 µM, OCI-C5x cells, with rucaparib 10 µM, 100% = cells with rucaparib alone) 114% and 109% | viability ([15]; at 0.00122 µM, OCI-C5x cells, without rucaparib) 117% and 115% | viability ([15]; at 0.00488 µM, OCI-C5x cells, without rucaparib) 113% and 104% | remaining NAD [12] 10 nM | log fold change Tl+ flux (F380Y) -0.0248 | log fold change Tl+ flux (F380Y/beta1) -0.0573 | log fold change Tl+ flux (F380Y/beta2Delta) 0.00615 | log fold change Tl+ flux (F380Y/beta4) -0.0582 | log fold change Tl+ flux [13] -0.0507 | log fold change Tl+ flux (R275C) -0.0256
0.2: normalised cell number [10, 16]
100% (inactive) and 94.2% (active): viability ([15]; at 0.000305 µM, OCI-P5x cells, without rucaparib)
14.4%: nuclear beta-catenin stimulation ([1]; stimulation, at 2 µM)
107% (inactive) and 84.4% (active): viability ([15]; at 0.00488 µM, OCI-P5x cells, without rucaparib)
0.12: normalised cell number [10, 17]
109% (inactive) and 96.8% (active): viability ([15]; at 0.00122 µM, OCI-P5x cells, without rucaparib)
